According to PubChem BioAssay:
Calls of active or inactive are those of the source.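 Rule for the calls: active = primary screen hit whose fluorescence ratio, in both repeats, exceeds the weak agonist control mean by 3 SD; inactive = the rest.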

Test system: TRPC4 (transient receptor potential cation channel C4 beta), mouse
Test: potentiation of DAMGO EC20 TRPC4 response – cell-based, second round, Fluo-4, HEK293 TRPC4beta/mu-opioid, 1 µM, confirmation (AID 2554)
Details: DAMGO EC20, Fluo-4 calcium flux, at 1 µM; stronger effect = higher value

potentiation, active:
CCN1CCN(c2ccc(S(=O)(=O)N3CCCCC3)cc2NC(=O)c2cccc(OC(F)F)c2)CC1 7%
O=[N+]([O-])c1ccc(N2CCN(CCOc3nonc3-c3ccccc3)CC2)c(Cl)c1 10%

outcome, inactive:
Fc1ccc(CN2C3=NCCCN3c3ccccc32)cc1
COc1ccc(-n2cc(CNCc3cnc4ccccn34)c(-c3cccc(F)c3)n2)cc1
N=c1c(C(=O)NCc2ccc(F)cc2)cc2c(=O)n3ccccc3nc2n1Cc1ccco1
O=C1CC2(CCN(S(=O)(=O)c3ccccc3F)CC2)Oc2ccccc21
O=C1Cc2ccccc2Sc2c(OCCN3CCCCC3)cccc21
C/C(CC(=O)NCc1ccc(Cl)cc1)=N\NC(=O)COc1ccc(C)cc1Br
CCCCNc1c(-c2ccc(SC(C)CC)c(OC)c2)nc2ccc(C)cn12 (configuration not stated)
CCOC(=O)C1NN=C(C(=O)c2ccccc2)C1c1ccc(Cl)cc1 (configuration not stated)
COc1ccc(-c2cc(C(=O)N3CC(C)CC(C)C3)c3ccccc3n2)cc1 (configuration not stated)
COC(=O)c1cc(N2CCN(C)CC2)nc2ccccc12
COc1cc(C2c3c(-c4ccccc4)n[nH]c3C(=O)N2c2ccccc2)ccc1O (configuration not stated)
O=C(c1ccccc1)c1coc2ccc(O)c(CN3CCOCC3)c12
CN(C)S(=O)(=O)c1cccc(COC(=O)c2ccc(Cl)cc2O)c1
CCOC(=O)C1=C(C)N(c2ccccc2)C(=O)NC1c1cccc([N+](=O)[O-])c1 (configuration not stated)
Cc1cc(=O)oc2cc(NC(=S)NCc3ccccn3)ccc12
